Assay results taken from PubChem BioAssay (NCI).
Where “and” joins values, the source holds several entries; their conditions need not be identical. Equal values may be shown once. This is part of a sample that, as a whole, favours compounds with a hit. Of some 79,000 tested, about 15% had one in any assay. A number with no mark means an inactive call. Calls of active or inactive are those of the source. Rule as the data show it: active = growth inhibition above about 70%; inactive = the rest. Starred links: 1 amine or outer side, 2 acyl side, 3 side chain; linkers in the order of their positions; H or OH if unused. Positions of bridges follow the written chain, without caps; N, C: chain ends. Non-standard residues stand in square brackets, D forms with d. Residues, ends and D or L forms follow the SMILES beside them. Chains are numbered I, II in the order given. Actinocin(9to1) = Cc1c2oc3c(C)ccc(C(=O)[*:1])c3nc-2c(C(=O)[*:2])c(N)c1=O; aThr = C[C@H](O)[C@H](N)C(=O)O; NMeV = CN[C@H](C(=O)O)C(C)C; Sar = CNCC(=O)O

Assay: NCI Yeast Anticancer Drug Screen. Data for the sgs1 mgt1 strain (AID 161);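 also: 0% = growth of cultures given vehicle only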
Conditions: S. cerevisiae sgs1 mgt1 strain, active compounds read high
Description: Growth inhibition of yeast strains with defined genetic alterations is measured as a screen for potential anti-cancer activity. Selected strains with alterations in DNA damage repair or cell cycle control were exposed to compounds and growth inhibition was measured relative to vehicle treated controls. The strain used in this assay is sgs1 mgt1

[1] = at 5.0 µM (retest, dose inferred, filed as 0.5)
[2] = at 50.0 µM (retest, dose inferred, filed as 5.0)

## Oc1ccc(Br)cc1C=Nc1cccc(C(F)(F)F)c1
[1]
  growth inhibition: 1%
[2]
  growth inhibition: 63%
At 50.0 µM
  growth inhibition: 81.7% (active)

## O=Cn1c2ccccc2c2ccccc21
[1]
  growth inhibition: -16%
[2]
  growth inhibition: 46%
At 50.0 µM
  growth inhibition: 33.5%

## CN(C)c1ccc(C(c2ccc(Cl)cc2)c2ccc(N(C)C)cc2)cc1
[1]
  growth inhibition: 98% (active)
[2]
  growth inhibition: 94% (active) and 99% (active)
At 50.0 µM
  growth inhibition: 94.1% (active) and 95.3% (active)

## Cc1nc2ccc(Br)cc2c(=O)n1-c1ccc(NC2OCC(O)C(O)C2O)cc1 (stereo unspecified)
[1]
  growth inhibition: -3%
[2]
  growth inhibition: 34%
At 50.0 µM
  growth inhibition: 64% and 0.15%

## COc1ccc(C(=O)OCCc2ccccc2)cc1
[1]
  growth inhibition: 7%
[2]
  growth inhibition: 32%
At 50.0 µM
  growth inhibition: 6.8%

## Cc1c2oc3c(C)ccc(C(=O)N[C@@H]4C(=O)N[C@H](C(C)C)C(=O)N5CCC[C@H]5C(=O)N(C)CC(=O)N(C)[C@@H](C(C)C)C(=O)O[C@H]4C)c3nc-2c(C(=O)N[C@@H]2C(=O)N[C@H](C(C)C)C(=O)N3CCC[C@H]3C(=O)N(C)CC(=O)N(C)[C@@H](C(C)C)C(=O)O[C@H]2C)c(N)c1=O (I: [aThr][dV]P[Sar][NMeV] / II: [aThr][dV]P[Sar][NMeV]; ester I:1-I:C, II:1-II:C; linker I:N-II:N via Actinocin(9to1))
[1]
  growth inhibition: 24%
[2]
  growth inhibition: 97% (active)
At 50.0 µM
  growth inhibition: 92.5% (active)

## OC(c1ccc(Br)cc1)(c1cccs1)C1CC1 (stereo unspecified)
[1]
  growth inhibition: -7%
[2]
  growth inhibition: 99% (active)

## O=C1c2ccccc2C2CCC1c1ccccc12 (stereo unspecified)
[1]
  growth inhibition: -15%
[2]
  growth inhibition: -7%
At 50.0 µM
  growth inhibition: 9.45%

## NNc1nnc(-c2ccccc2)nc1Cc1ccccc1
[1]
  growth inhibition: -7%
[2]
  growth inhibition: 95% (active)
At 50.0 µM
  growth inhibition: 82.9% (active)

## O=C1C=CC(=Nc2ccc3c(c2)Cc2cc(Cl)ccc2-3)O1
[1]
  growth inhibition: 49%
[2]
  growth inhibition: 100% (active)
At 50.0 µM
  growth inhibition: 99.5% (active)

## O=c1[nH]c(=O)n(CCCO)cc1F
[1]
  growth inhibition: 58%
[2]
  growth inhibition: 76% (active)
At 50.0 µM
  growth inhibition: -33.4%

## Cc1[nH]nc(C(F)(F)F)c1N=NN(C)C
[1]
  growth inhibition: 78% (active)
[2]
  growth inhibition: 98% (active)
At 50.0 µM
  growth inhibition: 45%

## Cc1c(N=Nc2ccc(Cl)cc2)c(C)n(C2OC(CO)C(O)C(O)C2O)c(=S)c1C#N (stereo unspecified)
[1]
  growth inhibition: 1%
[2]
  growth inhibition: 65%
At 50.0 µM
  growth inhibition: 87% (active)

## COc1cc(C(C)(C)C)cc(OC)c1C(O)(c1c(OC)cc(C(C)(C)C)cc1OC)c1c(OC)cc(C(C)(C)C)cc1OC
[1]
  growth inhibition: 13%
[2]
  growth inhibition: 97% (active)
At 50.0 µM
  growth inhibition: 80.1% (active)
